Records with an inconclusive call do not appear. The source made the active and inactive calls. Unless noted, calls follow the shape of the dose curve; as a rule, active = well fitted curve in either direction with a large enough effect (not every such curve was filed as active); inconclusive = small, poorly fitted or top-dose-only effect, or another doubt; inactive = flat fitted curve, though single readings scatter.
What was measured:
[1] = molecular target: Lysosomal acid glucosylceramidase (Homo sapiens) (UniProt P04062); assay: Glucocerebrosidase-p2 (AID 348; in the data active = potency below about 10 µM; also: potency is read from the fitted curve at half-maximal effect); conditions: purified GBA, blue fluorogenic substrate, 40 min
Chain of Lysosomal acid glucosylceramidase (Homo sapiens) (P04062 whole entry, looked up): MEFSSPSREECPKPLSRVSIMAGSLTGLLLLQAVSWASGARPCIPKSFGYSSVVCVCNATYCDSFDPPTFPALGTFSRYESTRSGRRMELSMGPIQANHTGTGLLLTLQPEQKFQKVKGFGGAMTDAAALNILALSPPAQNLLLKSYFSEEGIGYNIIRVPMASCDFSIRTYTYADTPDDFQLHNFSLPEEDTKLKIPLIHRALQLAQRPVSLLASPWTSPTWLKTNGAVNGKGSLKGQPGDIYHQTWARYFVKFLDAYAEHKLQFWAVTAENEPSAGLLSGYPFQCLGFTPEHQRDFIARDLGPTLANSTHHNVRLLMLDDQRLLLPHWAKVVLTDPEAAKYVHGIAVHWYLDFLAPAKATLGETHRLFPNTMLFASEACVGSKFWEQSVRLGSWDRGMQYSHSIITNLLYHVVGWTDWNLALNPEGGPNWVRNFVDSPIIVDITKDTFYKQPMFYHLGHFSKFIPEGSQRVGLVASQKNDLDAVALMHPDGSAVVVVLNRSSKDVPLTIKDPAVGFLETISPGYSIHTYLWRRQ
Method in brief: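 Normal human glucocerebrosidase (0.2 nM) with blue fluorogenic substrate (80 uM final) in citrate/phosphate pH 5.9 with 10mM sodium taurocholate, 0.01% tween-20; 40 min RT, NaOH/glycine stop; fluorescence Ex 365/Em 440; AC50 from a titration from 0.6 nM upwards.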

[2] = AP1 Signaling Pathway (AID 357); conditions: ME-180 AP-1-bla reporter, EGF-induced, beta-lactamase ratio, 5 h; at 7.69 µM (top of the series) unless noted;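 also: ME-180 reporter cells stimulated with EGF at its EC50 level; % is scaled to controls: 0 for no effect and ±100 for the full control effect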
Method in brief: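 In this screen, ME-180 cells in Opti-MEM with 0.5% dialyzed FBS received EC50 EGF and compound titrations for 5 h. AP-1 reporter beta-lactamase was detected via CCF4 ratio, giving AC50 for positive and negative modulators.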

[3] = NFAT Signaling Pathway (AID 444); conditions: Jurkat NFAT-bla M1, carbachol, beta-lactamase ratio, 5 h; at 7.69 µM (top of the series) unless noted;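 also: carbachol stimulus at about its EC50 of 1 µM final; % is scaled to controls: 0 for no effect and ±100 for the full control effect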
Method in brief: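 Read-out: CCF4 FRET ratio (460 nm/530 nm) after 1 h RT dye loading, used for %activity and AC50 from titration series. Cells: Jurkat NFAT-β-lactamase/M1 line, treated with compound plus 1 uM carbachol for 5 h, 37 °C.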

[4] = Stat Signaling Pathway (AID 446); conditions: ME-180 (cervical carcinoma) SIE beta-lactamase reporter, IL-6 stimulated, 5 h; at 7.69 µM (top of the series) unless noted;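 also: ME-180 cervical cancer cells given 40 pM IL-6 alongside compound; SIE-controlled beta-lactamase reporter measured as 460/530 nm FRET emission ratio; % is scaled to controls: 0 for no effect and ±100 for the full control effect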
Method in brief: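 FRET read-out (405 nm excitation, 460/530 nm emission) of a beta-lactamase reporter under a STAT-inducible element in ME-180 cervical carcinoma cells. Cells with compound receive 40 pM IL-6 for 5 h. Values are normalised to AC90 stimulation and AC90 JAK-inhibitor controls.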

[5] = molecular target: Glucocorticoid receptor (Homo sapiens) (UniProt P04150); assay: GR-GFP Redistribution (AID 450;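 active = compounds whose dose series gives a full or clear partial fitted curve of increased nuclear translocation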; also: potency is read from the fitted curve at half-maximal effect); conditions: U2OS GR-GFP nuclear translocation, laser cytometry, 2 h
Chain of Glucocorticoid receptor (Homo sapiens) (P04150 whole entry, looked up, the tested form may be a part): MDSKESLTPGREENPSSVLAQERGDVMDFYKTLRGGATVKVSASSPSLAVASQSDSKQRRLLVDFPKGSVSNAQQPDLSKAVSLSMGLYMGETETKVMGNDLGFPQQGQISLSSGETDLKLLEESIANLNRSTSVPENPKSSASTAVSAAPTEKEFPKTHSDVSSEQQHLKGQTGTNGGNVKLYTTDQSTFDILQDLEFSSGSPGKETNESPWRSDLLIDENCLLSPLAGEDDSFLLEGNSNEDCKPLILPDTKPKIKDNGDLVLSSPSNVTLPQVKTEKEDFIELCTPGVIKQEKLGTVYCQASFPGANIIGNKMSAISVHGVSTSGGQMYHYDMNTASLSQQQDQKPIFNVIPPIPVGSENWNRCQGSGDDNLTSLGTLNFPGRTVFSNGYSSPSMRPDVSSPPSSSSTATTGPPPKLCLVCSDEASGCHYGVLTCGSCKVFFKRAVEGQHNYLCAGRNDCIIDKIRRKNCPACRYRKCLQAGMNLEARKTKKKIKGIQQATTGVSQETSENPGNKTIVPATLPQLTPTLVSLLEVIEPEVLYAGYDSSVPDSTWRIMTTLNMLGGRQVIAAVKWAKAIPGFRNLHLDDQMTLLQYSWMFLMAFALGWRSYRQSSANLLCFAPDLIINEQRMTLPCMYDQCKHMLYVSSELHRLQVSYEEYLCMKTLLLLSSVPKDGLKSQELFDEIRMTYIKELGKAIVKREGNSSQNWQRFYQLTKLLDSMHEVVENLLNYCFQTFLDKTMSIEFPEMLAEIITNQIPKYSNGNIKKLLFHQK

[6] = molecular target: Glucocorticoid receptor (Homo sapiens) (UniProt P04150); assay: GR-EFC Redistribution (AID 451; calls by dose curve; also: potency is read from the fitted curve at half-maximal effect); conditions: CHO-K1 GR-EFC translocation, beta-gal luminescence, 2 h
Method in brief: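 Translocation of GR-ED fusion to nuclear EA restores b-gal, read by luminescence after 1 h room-temperature detection. Engineered CHO-K1 biosensor cells, 1,000/well, exposed 2 h at 37 C to titrations up to 46 uM final.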

[7] = molecular target: Mitogen-activated protein kinase 10 (Mus musculus) (UniProt Q61831); assay: JNK3 AlphaScreen Assay (AID 530); conditions: JNK3 lysate, c-Jun phosphorylation; series mostly up to 57.1 µM;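 also: kinase came from lysate of stimulated human HepG2 cells; signal reports phosphorylation of biotinylated GST-cJun 1-79 at Ser73 with 10 µM ATP; % is scaled to controls: 0 for no effect and ±100 for the full control effect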
Method in brief: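 qHTS titrations with 15 min compound pre-incubation before adding ATP (10 uM final). Read-out: AlphaScreen of Ser73-phosphorylated biotin-GST-cJun using HepG2 lysate JNK3 activated by IL-1β and TNFα.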

[8] = molecular target: 3',5'-cyclic-AMP phosphodiesterase 4B (Homo sapiens) (UniProt Q07343); assay: qHTS Assay for Inhibitors of PDE-IV (AID 607; active = well fitted activation curve with a large enough effect in the main read-out, with a control signal flat, not every such curve was filed as active; also: % of control where 0% means no effect); conditions: HEK293 ACTOne CNG channel cells, membrane potential fluorescence; series mostly up to 22.9 µM
Chain of 3',5'-cyclic-AMP phosphodiesterase 4B (Homo sapiens) (Q07343 whole entry, looked up): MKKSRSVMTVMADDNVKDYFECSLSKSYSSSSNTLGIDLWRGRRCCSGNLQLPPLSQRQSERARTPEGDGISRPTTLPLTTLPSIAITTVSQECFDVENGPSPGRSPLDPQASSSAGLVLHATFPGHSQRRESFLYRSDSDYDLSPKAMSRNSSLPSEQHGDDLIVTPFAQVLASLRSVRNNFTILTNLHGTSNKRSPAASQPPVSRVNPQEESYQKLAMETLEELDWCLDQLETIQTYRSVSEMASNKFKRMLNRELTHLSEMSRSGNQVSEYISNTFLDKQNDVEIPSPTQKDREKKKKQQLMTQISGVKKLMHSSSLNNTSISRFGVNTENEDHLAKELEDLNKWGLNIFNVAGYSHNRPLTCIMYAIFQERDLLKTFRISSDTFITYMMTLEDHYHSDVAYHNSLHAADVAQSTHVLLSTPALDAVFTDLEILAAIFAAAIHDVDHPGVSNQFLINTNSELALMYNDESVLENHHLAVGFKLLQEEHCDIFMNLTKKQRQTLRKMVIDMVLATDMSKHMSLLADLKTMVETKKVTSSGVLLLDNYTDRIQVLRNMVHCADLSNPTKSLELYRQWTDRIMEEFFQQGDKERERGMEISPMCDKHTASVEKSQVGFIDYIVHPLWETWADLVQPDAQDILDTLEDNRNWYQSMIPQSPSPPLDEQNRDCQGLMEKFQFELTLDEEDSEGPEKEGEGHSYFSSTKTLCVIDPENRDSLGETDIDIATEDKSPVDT
Method in brief: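 Cell-based read-out of cAMP via a modified cyclic nucleotide-gated channel and membrane potential dye (535/590 nm) in HEK293 cells expressing PDE4 endogenously. Compounds tested up to 22.9 uM final; 100 uM RO 20-1724 reference.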

[9] = Primary qHTS for small molecule stabilizers of the endoplasmic reticulum resident proteome: Secreted ER Calcium Modulated Protein (SERCaMP) assay (AID 1508630; active = well fitted curve in the direction sought with a large enough effect; an effect the other way counts as inactive or inconclusive; also: % is scaled to controls: 0 for no effect and ±100 for the full control effect); conditions: SH-SY5Y GLuc-SERCaMP (Gaussia luciferase released on ER calcium loss) secretion, thapsigargin, luminescence; series mostly up to 38.4 µM
Method in brief: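 The SH-SY5Y reporter protocol was run at 3 concentrations up to 38.3 uM (primary) or 11 concentrations (follow-up): 16 h compound, 100 nM thapsigargin for 4 h, then extracellular luciferase luminescence.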

[10] = molecular target: Cytochrome P450 3A4 (Homo sapiens) (UniProt P08684); assay: qHTS Assay for Activators of Cytochrome P450 3A4 (AID 885; active = well fitted curve in the direction sought with a large enough effect; an effect the other way counts as inactive or inconclusive; also: nearly all actives have a fitted effect of over 65% in size); conditions: recombinant CYP3A4, Luciferin-PPXE luminescence, 60 min; series mostly up to 57.1 µM
Chain of Cytochrome P450 3A4 (Homo sapiens) (P08684 whole entry, looked up): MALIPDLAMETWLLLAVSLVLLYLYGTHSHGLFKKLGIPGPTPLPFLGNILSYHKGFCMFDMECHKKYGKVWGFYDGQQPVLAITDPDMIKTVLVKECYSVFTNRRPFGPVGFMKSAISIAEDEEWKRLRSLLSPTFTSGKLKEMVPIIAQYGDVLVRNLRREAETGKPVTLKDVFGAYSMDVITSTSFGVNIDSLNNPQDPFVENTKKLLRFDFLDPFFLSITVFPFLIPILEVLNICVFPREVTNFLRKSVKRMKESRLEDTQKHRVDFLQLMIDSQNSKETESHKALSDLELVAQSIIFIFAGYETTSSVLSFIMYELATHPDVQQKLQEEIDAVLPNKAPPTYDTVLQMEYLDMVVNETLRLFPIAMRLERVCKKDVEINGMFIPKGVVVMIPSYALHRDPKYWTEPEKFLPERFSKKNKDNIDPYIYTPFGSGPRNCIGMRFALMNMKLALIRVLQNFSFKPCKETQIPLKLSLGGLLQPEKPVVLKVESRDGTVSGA
Method in brief: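 Luminescent readout of luciferin formed from 25 uM Luciferin-PPXE (KM level) by 20 nM CYP3A4 in 200 mM KPO4, with 60 min NADPH-driven reaction at room temperature after 10 min compound exposure. Ketoconazole (57 uM) defined 100% inhibition.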

COc1ncc2nc(-c3cc(F)cc(F)c3)c(=O)n(Cc3cccs3)c2n1
inactive: Potency [1] > 11.4 µM | activity change, negative = inhibition [2] 14.2% | activity change, negative = inhibition [3] -10.4% | activity, negative = inhibition [4] 4.55% | Potency [5] > 9.22 µM | Potency [6] > 46 µM | Potency [7] | Potency [8] | outcome [9]

O=c1c(-c2cccc(Cl)c2)nc2cncnc2n1Cc1ccc(F)cc1
inactive: Potency [1] > 11.4 µM | activity change, negative = inhibition [2] -7.68% | activity change, negative = inhibition [3] -0.975% | activity, negative = inhibition [4] -5.55% | Potency [5] > 9.22 µM | Potency [6] > 46 µM | Potency [7] | Potency [10] | outcome [9]

COc1ccc(-n2c(=O)c(-c3ccc(F)cc3)nc3cnc(OC)nc32)cc1
inactive: Potency [1] > 11.4 µM | activity change, negative = inhibition [2] -6.43% | activity change, negative = inhibition [3] 8.51% | activity, negative = inhibition [4] -13.4% | Potency [5] > 9.22 µM | Potency [6] > 46 µM | Potency [7] | Potency [8] | Potency [10] | outcome [9]

COc1cccc(Cn2c(=O)c(-c3cccc(F)c3)nc3cncnc32)c1
inactive: Potency [1] > 11.4 µM | activity change, negative = inhibition [2] -9.03% | activity change, negative = inhibition [3] -6.22% | activity, negative = inhibition [4] -7.22% | Potency [5] > 9.22 µM | Potency [6] > 46 µM | Potency [7] | Potency [8] | Potency [10] | outcome [9]

COc1ncc2nc(-c3ccc(F)cc3)c(=O)n(C[C@H]3CCCO3)c2n1
inactive: Potency [1] > 11.4 µM | activity change, negative = inhibition [2] 3.08% | activity change, negative = inhibition [3] -6.14% | activity, negative = inhibition [4] -1.31% | Potency [5] > 9.22 µM | Potency [6] > 46 µM | Potency [7] | Potency [8] | outcome [9]

COc1cccc(Cn2c(=O)c(C)nc3cnc(Oc4ccccc4)nc32)c1
inactive: Potency [1] > 11.4 µM | activity change, negative = inhibition [2] -12.2% | activity change, negative = inhibition [3] -3.17% | activity, negative = inhibition [4] -2.47% | Potency [5] > 9.22 µM | Potency [6] > 46 µM | Potency [7] | outcome [9]

COc1cccc(Cn2c(=O)c(C)nc3cnc(N4CCOCC4)nc32)c1
inactive: Potency [1] > 11.4 µM | activity change, negative = inhibition [2] -24.9% | activity change, negative = inhibition [3] 2.68% | activity, negative = inhibition [4] -1.29% | Potency [5] > 9.22 µM | Potency [6] > 46 µM | Potency [7] | outcome [9]

COCCn1c(=O)c(-c2ccc(Cl)cc2)nc2cnc(Oc3ccc(OC)cc3)nc21
inactive: Potency [1] > 11.4 µM | activity change, negative = inhibition [2] -18.1% | activity change, negative = inhibition [3] -1.47% | activity, negative = inhibition [4] -2.62% | Potency [5] > 9.22 µM | Potency [6] > 46 µM | Potency [7] | Potency [8] | outcome [9]

Source: PubChem BioAssay (NCATS)
